Compound activity as filed in PubChem BioAssay.
NPSR antagonist: blocks cAMP signaling of the human neuropeptide S receptor | CHO-NPSR cells, cAMP TR-FRET, antagonist mode | Q6W5P4 | 220,000 tested, 1% active | Potency, µM (doses to about 38.3 µM), without a hit: at the top dose activity change, negative = inhibition, usual class: inhibitors; further: nearly all actives have a fitted effect of over 50% in size
Target sequence (Q6W5P4 whole entry, looked up): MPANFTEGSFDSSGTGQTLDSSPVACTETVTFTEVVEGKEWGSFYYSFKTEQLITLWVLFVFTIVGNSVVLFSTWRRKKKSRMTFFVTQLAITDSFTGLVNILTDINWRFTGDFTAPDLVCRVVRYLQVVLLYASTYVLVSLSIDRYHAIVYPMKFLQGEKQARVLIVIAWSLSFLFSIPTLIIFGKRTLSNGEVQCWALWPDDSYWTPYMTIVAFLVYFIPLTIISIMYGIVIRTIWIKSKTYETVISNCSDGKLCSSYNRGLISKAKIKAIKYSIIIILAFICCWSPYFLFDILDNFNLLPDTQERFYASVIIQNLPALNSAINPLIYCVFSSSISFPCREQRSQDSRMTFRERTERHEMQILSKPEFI
Tau fibril FP: tau fibrillization inhibition (FP); K18 P301L tau heparin fibrillization, Alexa594 FP, 6 h; Potency, µM (titrated, usually from 57.7 µM), without a hit: top-dose activity, negative = inhibition, actives largely listed as inhibitors; 280,000 tested, 0.39% active; AID 1468; further: nearly all actives have a fitted effect of over 55% in size
Target sequence (P10636 561-689 P618L limits assumed): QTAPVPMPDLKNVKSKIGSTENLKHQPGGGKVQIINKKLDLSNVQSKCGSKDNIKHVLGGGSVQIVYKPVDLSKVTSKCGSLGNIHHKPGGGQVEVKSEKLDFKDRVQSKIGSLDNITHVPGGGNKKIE
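Compound effects on tau fibrillization are measured by Alexa 594 fluorescence polarization (ex 555, em 632 nm). K18 P301L tau is used at 15 uM with 0.24 uM labeled tracer, and 20 uM heparin induces aggregation over 6 hr at 37 C.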
KinaseGlo FLuc: blocks Kinase-Glo luciferase, a counter-screen artifact | Q27757 | Kinase-Glo luciferase, ATP luminescence, 8 min | Potency, µM (doses to about 38.3 µM), inactives show top-dose activity change, negative = inhibition, actives largely listed as inhibitors | 200,000 tested, 0.28% active | AID 1379; further: nearly all actives have a fitted effect of over 60% in size
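Luminescence was the read-out, taken after 8-minute incubation at ambient temperature. Luciferase turned over luciferin with 10 uM ATP in imidazole pH 7.2 buffer containing KCl, MgCl2, Tween 20 and BSA.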
Tau fluor cs: counter-screen for tau fibril formation inhibitors; tau K18 P301L Alexa594 fluorescence, heparin fibrillization; 280,000 tested, 0.93% active; Potency, µM (titrated, usually from 57.7 µM), without a hit: top-dose activity change, negative = decrease; AID 1463; further: nearly all actives have a fitted effect of over 55% in size
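Human tau K18 P301L (15 uM unlabeled, 0.24 uM Alexa 594-labeled) in 100 mM sodium acetate pH 7 with 20 uM heparin, 6 hr at 37 C. ThT 30 uM added, 1 hr ambient; Alexa 594 FP and total fluorescence read at 555/632 nm.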
Tau fibril ThT: tau fibrillization inhibition (ThT binding). P10636. recombinant tau K18 P301L (four-repeat tau fragment), heparin-induced fibrillization, ThT fluorescence. Potency, µM (top dose mostly 57.4 µM), for the others: at the top dose activity, negative = inhibition, usual class: inhibitors. 270,000 tested, 2.1% active; further: nearly all actives have a fitted effect of over 55% in size
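Heparin-induced (20 uM) aggregation of recombinant human K18 P301L tau, 15 uM unlabeled with 0.24 uM labeled, pH 7 acetate buffer, 6 hr at 37 C with compound. Fibrils quantified by 30 uM ThT fluorescence after 1 hr ambient incubation.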
* hit, by the source's call; ? = inconclusive; / = not tested or not shown; [ ] = another dose, or the depositor's remark. In the library only some 3.3% were active in any assay of this set; here they are far more common. The call rests on the fitted dose curve; in most records, active means well fitted curve in the direction sought with a large enough effect; inconclusive means small, poorly fitted or top-dose-only effect, or another doubt; inactive means no such curve, though single readings can be large; an effect the other way counts as inactive or inconclusive. On the % scale 0 is the no-effect control and ±100 the full control effect; potency means the concentration at half of the fitted maximal effect.

SMILES | NPSR antagonist | Tau fibril FP | KinaseGlo FLuc | Tau fluor cs | Tau fibril ThT
O=C1OCCC/C1=C\c1ccc2c(c1)OCO2 | 5% | 1% | / | -17% | ?
N/C(=N\OC(=O)c1ccco1)c1ccccc1 | 10%[46.1 µM] | -6% | ? | -4% | -5%
O=C(NCc1cccc(Cl)c1)C1CCCN(c2nn3cc(-c4ccc(F)cc4)nc3s2)C1 (stereo not drawn) | / | -6% | / | -30% | ?
N#Cc1cc2c(nc1SCc1nc3ccccc3[nH]1)CCC2 | -13%[46.1 µM] | 12% | -22% | ? | 6.3µM*
O=C(CCN1C(=O)c2ccccc2C1=O)N(CCO)Cc1ccccc1 | 3%[46.1 µM] | 0% | -7% | 1% | 0%
Cc1ccc(C)c(OCCn2c(-c3ccc(Cl)cc3)nc3ccccc3c2=O)c1C | / | 1% | / | -7% | -2%
O=C(Nc1sc(-c2ccccc2)cc1C(=O)O)c1ccccc1 | ? | -8% | / | ? | 13µM*
O=C(NC(=S)Nc1ccccc1)c1csnn1 | -5%[46.1 µM] | ? | 0% | -12% | 10µM*
COCCNC(=O)Nc1ccc2nc(-c3cccs3)c(-c3cccs3)nc2c1 | -26%[46.1 µM] | 16µM* | -2% | 16µM*[quencher] | ?
COc1cc(NS(C)(=O)=O)ccc1Nc1c2ccccc2nc2ccccc12 | ? | -1% | -5% | ? | 14µM*
O=C(/C=C/c1ccco1)NC(=S)Nc1nc(-c2ccc(Cl)cc2)cs1 | 3.2µM* | -4% | / | -27% | ?
O=C(Nc1ncccn1)c1ccc(C(F)(F)F)cc1 | -3% | -9% | -14% | -6% | -9%
NC(=O)c1cc(N)ccc1N1CCCC1 | 0%[46.1 µM] | ? | 0% | -20% | ?
CC(C)Nc1cc(N2CCN(C3CCCCC3)CC2)c2noc3c2c1C(=O)c1ccccc1-3 | / | -3% | / | ? | ?
C=CCn1c(SCC)nc2sc3c(c2c1=O)CCc1ccccc1-3 | -21%[46.1 µM] | -3% | 3% | -11% | -19%
CN(C)/C=C(\C=N\OCc1ccc(Cl)cc1Cl)C(=O)Nc1ccc(Cl)c(Cl)c1 | -11%[46.1 µM] | -7% | 4% | 16µM*[quencher] | ?
O=c1oc2ccccc2cc1-c1csc(NN=C2CCCCC2)n1 | -11%[46.1 µM] | -9% | -4% | 25µM*[quencher] | ?
Nc1cc(Cl)ccc1N1CCCCC1 | 5% | 3% | -2% | 1% | 3%
CCn1c(N)nc2c1c(=O)n(C)c(=O)n2C | -2%[46.1 µM] | -4% | -2% | 4% | -5%
COc1cc2c(cc1NC(=S)Nc1cccc(C(F)(F)F)c1)oc1ccccc12 | -22%[46.1 µM] | ? | -3% | 13µM*[quencher] | ?
CCN(CC)c1ccc(NC(=O)c2sc3nc4c(cc3c2N)CN(C)CC4)cc1 | / | ? | / | ? | 1.3µM*
CCN(CC)c1ccc(C=C2C(=O)OC3(CCCCC3)OC2=O)cc1 | -29% | 3% | -1% | -3% | -18%
Cc1cc(C)c2nc(-c3ccccn3)cc(C(=O)Nc3ccc(S(=O)(=O)Nc4onc(C)c4C)cc3)c2c1 | -56% | -5% | -2% | -26% | ?
CCOC(=O)c1sc2nc(-c3ccco3)c3c(c2c1N)CC(C)(C)OC3 | 10µM* | 4% | 0% | -27% | ?
C#CCn1cnc2c(cnn2-c2ccc(F)cc2)c1=O | / | -7% | / | -5% | 4%
Cn1nc(-c2ccccn2)nc2c(=O)n(C)c(=O)nc1-2 | 2.5µM* | ? | / | -20% | 5.6µM*
CCC(=O)N1CCCc2cc(S(=O)(=O)N3CCC(C(=O)NC4CCCCC4)CC3)ccc21 | / | 4% | / | -6% | 0%
CC(=O)Nc1ccc2nc(-c3ccccn3)[nH]c2c1 | -15%[46.1 µM] | 6% | 11µM* | 4% | 0%
CCOC(=O)c1ccc(Nc2c(OCC)c(=O)c2=O)cc1 | -3% | -5% | / | 18µM*[quencher] | /
O=C(Nc1cccc([N+](=O)[O-])c1)Nc1cccs1 | 27% | 10% | -2% | 20µM*[quencher] | ?
